# How the values were obtained:
# Assay in all cases: DAPPL (digital affinity profiling via proximity ligation, sequencing); 10 mM Tris-HCl pH 7.5, 50 mM NaCl, 1 mM DTT, 4% glycerol, room temperature, 30 min; GST-TFs on glutathione beads, 16-mer random dsDNA library, 0.1% formaldehyde crosslink after washing; high values mean tight binding
# [1] = molecular target: T1, FEV (Homo sapiens, UniProt Q99581 1-238); conditions: protein: recombinant; tags: N-terminal GST; dsDNA, one strand shown
# T1 sequence: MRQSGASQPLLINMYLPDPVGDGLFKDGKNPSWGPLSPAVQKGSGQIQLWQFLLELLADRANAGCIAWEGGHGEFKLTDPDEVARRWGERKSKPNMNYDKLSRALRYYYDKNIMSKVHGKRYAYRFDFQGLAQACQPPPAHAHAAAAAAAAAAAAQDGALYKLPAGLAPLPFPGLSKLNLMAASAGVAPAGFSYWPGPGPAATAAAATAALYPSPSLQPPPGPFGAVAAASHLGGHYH
# Outline: (§1)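 GST fusions of human transcription factors were expressed in yeast and captured with glutathione beads. Once given DNA barcodes and pooled alongside a tag-only sample, they were incubated for 30 min at room temperature with 200 nmole of a random double-stranded 16-mer DNA library in Tris/NaCl/DTT/glycerol buffer, then washed, crosslinked (0.1% formaldehyde), proximity-ligated, PCR-amplified and sequenced on an Illumina NextSeq500. The binding signal of each hexamer is its read frequency for a factor divided by its frequency for the tag-only sample.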
# [2] = molecular target: ETV5 (Homo sapiens, UniProt P41161 1-510); conditions: protein: recombinant; tags: N-terminal GST; dsDNA, one strand shown
# Outline: as §1
# [3] = molecular target: HSF1 (Homo sapiens, UniProt Q00613 1-529); conditions: protein: recombinant; tags: N-terminal GST; chain copies: 3; dsDNA, one strand shown
# Outline: as §1
# [4] = molecular target: T2, SPIC (Homo sapiens, UniProt Q8N5J4 1-248); conditions: protein: recombinant; tags: N-terminal GST; dsDNA, one strand shown
# T2 sequence: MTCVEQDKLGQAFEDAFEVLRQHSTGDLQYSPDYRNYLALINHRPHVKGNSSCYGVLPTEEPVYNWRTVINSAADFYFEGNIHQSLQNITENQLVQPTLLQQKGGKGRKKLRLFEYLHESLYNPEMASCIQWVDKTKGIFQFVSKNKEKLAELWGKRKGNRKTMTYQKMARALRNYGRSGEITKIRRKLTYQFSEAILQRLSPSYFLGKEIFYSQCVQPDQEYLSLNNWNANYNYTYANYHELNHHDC
# Outline: as §1
# [5] = molecular target: ELF4 (Homo sapiens, UniProt Q99607 1-663); conditions: protein: recombinant; tags: N-terminal GST; dsDNA, one strand shown
# Outline: as §1
# [6] = molecular target: T3, ELK4 (Homo sapiens, UniProt P28324-2 1-405); conditions: protein: recombinant; tags: N-terminal GST; dsDNA, one strand shown
# T3 sequence: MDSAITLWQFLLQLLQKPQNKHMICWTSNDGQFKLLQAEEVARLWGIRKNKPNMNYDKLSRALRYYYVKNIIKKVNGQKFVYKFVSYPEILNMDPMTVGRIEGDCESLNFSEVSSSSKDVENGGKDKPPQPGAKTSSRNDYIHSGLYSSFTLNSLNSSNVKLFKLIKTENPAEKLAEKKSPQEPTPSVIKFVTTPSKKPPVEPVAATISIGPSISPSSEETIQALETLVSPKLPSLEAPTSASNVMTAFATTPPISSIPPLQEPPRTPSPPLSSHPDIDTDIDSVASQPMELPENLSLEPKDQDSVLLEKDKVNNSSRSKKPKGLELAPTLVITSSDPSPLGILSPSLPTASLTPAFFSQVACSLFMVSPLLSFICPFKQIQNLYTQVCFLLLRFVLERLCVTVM
# Outline: as §1
# [7] = molecular target: T4, ELF3 (Homo sapiens, UniProt P78545 1-371); conditions: protein: recombinant; tags: N-terminal GST; dsDNA, one strand shown
# T4 sequence: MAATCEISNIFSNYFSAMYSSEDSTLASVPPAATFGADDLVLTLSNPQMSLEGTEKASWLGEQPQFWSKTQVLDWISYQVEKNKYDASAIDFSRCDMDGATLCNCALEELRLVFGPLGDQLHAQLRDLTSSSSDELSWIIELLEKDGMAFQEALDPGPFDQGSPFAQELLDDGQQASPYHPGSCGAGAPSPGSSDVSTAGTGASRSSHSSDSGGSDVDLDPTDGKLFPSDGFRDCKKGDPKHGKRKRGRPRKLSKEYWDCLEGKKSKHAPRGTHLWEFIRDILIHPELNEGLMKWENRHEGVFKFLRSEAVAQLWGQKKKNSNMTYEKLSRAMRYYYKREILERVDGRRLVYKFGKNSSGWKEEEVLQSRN
# Outline: as §1
# [8] = molecular target: ETV1 (Homo sapiens, UniProt P50549 1-477); conditions: protein: recombinant; tags: N-terminal GST; dsDNA, one strand shown
# Outline: as §1
# [9] = molecular target: T5, ERF (Homo sapiens, UniProt P50548 1-548); conditions: protein: recombinant; tags: N-terminal GST; dsDNA, one strand shown
# T5 sequence: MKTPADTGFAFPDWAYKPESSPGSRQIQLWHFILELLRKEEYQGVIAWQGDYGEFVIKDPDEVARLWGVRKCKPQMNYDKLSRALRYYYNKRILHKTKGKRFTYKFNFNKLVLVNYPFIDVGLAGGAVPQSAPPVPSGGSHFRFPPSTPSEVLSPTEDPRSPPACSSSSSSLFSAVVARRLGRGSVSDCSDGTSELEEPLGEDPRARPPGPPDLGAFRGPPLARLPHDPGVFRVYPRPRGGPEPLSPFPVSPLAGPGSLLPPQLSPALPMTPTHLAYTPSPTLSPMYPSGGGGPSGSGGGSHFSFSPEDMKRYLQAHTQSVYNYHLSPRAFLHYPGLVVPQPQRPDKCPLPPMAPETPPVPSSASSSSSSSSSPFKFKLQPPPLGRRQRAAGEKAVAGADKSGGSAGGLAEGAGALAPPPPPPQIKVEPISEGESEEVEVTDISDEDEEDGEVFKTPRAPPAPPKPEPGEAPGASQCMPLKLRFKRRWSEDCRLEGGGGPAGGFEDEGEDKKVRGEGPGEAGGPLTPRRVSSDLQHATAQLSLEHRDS
# Outline: as §1
# [10] = molecular target: T6, ETV3L (Homo sapiens, UniProt Q6ZN32 1-361); conditions: protein: recombinant; tags: N-terminal GST; dsDNA, one strand shown
# T6 sequence: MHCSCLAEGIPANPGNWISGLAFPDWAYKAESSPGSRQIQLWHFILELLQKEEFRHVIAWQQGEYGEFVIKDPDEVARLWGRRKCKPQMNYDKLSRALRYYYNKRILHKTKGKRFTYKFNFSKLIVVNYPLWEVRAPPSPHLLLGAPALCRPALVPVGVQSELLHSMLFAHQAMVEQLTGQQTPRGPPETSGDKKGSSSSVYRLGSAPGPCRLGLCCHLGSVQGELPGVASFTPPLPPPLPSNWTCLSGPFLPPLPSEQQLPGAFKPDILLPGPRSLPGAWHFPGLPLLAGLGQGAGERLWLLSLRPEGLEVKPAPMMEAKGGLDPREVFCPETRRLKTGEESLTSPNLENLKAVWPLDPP
# Outline: as §1
# [11] = molecular target: T7, ETS2 (Homo sapiens, UniProt P15036 1-469); conditions: protein: recombinant; tags: N-terminal GST; dsDNA, one strand shown
# T7 sequence: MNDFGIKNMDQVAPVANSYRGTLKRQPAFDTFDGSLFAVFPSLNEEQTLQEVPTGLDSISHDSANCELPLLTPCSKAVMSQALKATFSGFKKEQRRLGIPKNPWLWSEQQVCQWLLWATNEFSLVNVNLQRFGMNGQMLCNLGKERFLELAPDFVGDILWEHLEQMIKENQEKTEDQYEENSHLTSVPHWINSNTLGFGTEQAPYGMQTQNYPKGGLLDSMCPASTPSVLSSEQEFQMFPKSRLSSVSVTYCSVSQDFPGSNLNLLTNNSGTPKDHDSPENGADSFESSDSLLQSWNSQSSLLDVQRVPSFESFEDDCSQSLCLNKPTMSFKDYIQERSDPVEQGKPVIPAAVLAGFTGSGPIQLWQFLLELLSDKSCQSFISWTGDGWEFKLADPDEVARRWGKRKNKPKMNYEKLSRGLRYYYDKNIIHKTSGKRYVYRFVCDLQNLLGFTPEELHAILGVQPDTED
# Outline: as §1
# [12] = molecular target: T8, SPDEF (Homo sapiens, UniProt O95238 1-335); conditions: protein: recombinant; tags: N-terminal GST; dsDNA, one strand shown
# T8 sequence: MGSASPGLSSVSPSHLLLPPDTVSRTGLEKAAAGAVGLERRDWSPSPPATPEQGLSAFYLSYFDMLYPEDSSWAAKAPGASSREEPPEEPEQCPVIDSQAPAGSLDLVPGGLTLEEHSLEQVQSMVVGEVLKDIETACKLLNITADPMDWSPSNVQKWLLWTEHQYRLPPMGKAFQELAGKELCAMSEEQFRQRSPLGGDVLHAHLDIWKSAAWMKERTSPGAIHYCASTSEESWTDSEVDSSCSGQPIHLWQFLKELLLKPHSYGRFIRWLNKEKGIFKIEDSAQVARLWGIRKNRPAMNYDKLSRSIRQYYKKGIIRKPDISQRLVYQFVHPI
# Outline: as §1
# [13] = molecular target: T9, ETV7 (Homo sapiens, UniProt Q9Y603 1-341); conditions: protein: recombinant; tags: N-terminal GST; dsDNA, one strand shown
# T9 sequence: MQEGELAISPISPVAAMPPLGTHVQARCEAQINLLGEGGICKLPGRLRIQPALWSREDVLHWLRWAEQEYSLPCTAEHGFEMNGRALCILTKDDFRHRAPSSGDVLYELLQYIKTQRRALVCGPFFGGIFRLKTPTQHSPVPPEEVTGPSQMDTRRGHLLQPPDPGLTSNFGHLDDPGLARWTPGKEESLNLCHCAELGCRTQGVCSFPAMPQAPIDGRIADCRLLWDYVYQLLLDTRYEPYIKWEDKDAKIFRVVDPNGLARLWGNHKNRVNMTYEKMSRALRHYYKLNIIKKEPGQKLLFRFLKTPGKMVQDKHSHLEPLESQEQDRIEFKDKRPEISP
# Outline: as §1
# [14] = molecular target: T10, ELF5 (Homo sapiens, UniProt Q9UKW6-2 1-255); conditions: protein: recombinant; tags: N-terminal GST; dsDNA, one strand shown
# T10 sequence: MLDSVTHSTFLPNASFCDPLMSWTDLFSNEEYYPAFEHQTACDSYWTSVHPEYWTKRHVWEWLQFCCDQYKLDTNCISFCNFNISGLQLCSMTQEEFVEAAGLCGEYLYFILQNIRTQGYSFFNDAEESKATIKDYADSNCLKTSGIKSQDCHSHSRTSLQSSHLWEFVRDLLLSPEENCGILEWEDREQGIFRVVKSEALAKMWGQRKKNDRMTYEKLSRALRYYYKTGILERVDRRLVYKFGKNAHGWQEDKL
# Outline: as §1
# [15] = molecular target: T11, ETV3 (Homo sapiens, UniProt P41162-2 1-143); conditions: protein: recombinant; tags: N-terminal GST; dsDNA, one strand shown
# T11 sequence: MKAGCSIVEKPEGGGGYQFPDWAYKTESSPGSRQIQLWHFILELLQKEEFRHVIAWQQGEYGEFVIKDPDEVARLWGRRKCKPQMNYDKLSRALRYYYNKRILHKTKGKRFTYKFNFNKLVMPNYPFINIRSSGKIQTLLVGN
# Outline: as §1
# [16] = molecular target: ETV6 (Homo sapiens, UniProt P41212 1-452); conditions: protein: recombinant; tags: N-terminal GST; dsDNA, one strand shown
# Outline: as §1
# [17] = molecular target: CRX (Homo sapiens, UniProt O43186 1-299); conditions: protein: recombinant; tags: N-terminal GST; dsDNA, one strand shown
# Outline: as §1
# Chain of ETV6 (P41212 whole entry): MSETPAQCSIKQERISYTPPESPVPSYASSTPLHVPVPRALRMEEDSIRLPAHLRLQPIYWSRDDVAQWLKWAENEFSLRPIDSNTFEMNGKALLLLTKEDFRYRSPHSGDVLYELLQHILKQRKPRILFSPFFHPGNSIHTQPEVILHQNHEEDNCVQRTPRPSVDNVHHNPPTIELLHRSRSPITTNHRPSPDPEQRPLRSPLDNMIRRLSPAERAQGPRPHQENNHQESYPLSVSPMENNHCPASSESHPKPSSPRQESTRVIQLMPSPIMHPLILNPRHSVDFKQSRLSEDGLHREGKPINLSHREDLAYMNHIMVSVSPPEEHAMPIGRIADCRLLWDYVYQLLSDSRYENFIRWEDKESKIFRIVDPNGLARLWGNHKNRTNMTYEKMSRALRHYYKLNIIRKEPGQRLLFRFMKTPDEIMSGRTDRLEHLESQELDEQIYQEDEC
# Chain of HSF1 (Q00613 whole entry): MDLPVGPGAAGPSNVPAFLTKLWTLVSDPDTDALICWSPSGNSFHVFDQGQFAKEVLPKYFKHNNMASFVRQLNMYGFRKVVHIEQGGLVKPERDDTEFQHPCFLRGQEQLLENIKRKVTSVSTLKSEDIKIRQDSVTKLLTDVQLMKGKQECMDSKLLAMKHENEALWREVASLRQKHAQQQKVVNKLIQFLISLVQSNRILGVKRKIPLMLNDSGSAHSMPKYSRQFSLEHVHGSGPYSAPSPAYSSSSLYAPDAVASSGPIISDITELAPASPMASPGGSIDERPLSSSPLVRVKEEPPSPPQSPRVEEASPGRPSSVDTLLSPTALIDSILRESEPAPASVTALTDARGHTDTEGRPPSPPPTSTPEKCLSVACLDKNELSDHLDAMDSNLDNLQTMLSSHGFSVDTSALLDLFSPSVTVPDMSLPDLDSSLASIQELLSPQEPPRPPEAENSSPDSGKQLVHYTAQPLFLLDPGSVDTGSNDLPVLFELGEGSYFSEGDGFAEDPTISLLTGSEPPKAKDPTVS
# Chain of ELF4 (Q99607 whole entry): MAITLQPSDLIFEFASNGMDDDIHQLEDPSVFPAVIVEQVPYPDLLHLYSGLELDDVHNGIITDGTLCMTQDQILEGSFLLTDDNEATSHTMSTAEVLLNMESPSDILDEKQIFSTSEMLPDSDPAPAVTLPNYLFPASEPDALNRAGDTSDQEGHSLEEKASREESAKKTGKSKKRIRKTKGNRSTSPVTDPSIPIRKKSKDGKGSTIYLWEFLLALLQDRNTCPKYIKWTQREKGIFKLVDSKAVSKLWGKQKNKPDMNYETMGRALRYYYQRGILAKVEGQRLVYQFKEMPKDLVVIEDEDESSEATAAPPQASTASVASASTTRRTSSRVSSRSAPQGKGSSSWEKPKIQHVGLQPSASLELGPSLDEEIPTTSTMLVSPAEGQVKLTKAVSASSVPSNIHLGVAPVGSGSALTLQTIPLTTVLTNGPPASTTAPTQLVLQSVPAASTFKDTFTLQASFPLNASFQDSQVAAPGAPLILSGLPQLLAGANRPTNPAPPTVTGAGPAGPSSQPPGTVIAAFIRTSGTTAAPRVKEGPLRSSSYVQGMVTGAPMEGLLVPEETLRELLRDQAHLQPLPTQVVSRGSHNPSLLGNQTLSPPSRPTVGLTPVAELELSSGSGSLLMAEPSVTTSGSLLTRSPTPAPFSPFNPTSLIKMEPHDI
# Chain of ETV5 (P41161 whole entry): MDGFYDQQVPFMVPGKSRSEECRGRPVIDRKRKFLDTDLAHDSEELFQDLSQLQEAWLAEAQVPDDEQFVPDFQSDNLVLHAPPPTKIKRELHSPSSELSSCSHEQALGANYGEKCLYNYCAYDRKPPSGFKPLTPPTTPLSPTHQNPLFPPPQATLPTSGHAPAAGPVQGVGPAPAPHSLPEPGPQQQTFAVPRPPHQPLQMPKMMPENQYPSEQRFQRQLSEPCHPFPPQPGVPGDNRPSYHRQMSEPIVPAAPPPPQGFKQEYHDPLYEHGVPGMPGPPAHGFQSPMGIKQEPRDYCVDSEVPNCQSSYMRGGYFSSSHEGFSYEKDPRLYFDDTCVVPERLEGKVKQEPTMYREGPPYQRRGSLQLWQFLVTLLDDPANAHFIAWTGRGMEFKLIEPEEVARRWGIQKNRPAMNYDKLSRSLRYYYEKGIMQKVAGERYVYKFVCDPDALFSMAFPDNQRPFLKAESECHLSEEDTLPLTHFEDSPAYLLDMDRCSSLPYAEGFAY
# Chain of ETV1 (P50549 whole entry): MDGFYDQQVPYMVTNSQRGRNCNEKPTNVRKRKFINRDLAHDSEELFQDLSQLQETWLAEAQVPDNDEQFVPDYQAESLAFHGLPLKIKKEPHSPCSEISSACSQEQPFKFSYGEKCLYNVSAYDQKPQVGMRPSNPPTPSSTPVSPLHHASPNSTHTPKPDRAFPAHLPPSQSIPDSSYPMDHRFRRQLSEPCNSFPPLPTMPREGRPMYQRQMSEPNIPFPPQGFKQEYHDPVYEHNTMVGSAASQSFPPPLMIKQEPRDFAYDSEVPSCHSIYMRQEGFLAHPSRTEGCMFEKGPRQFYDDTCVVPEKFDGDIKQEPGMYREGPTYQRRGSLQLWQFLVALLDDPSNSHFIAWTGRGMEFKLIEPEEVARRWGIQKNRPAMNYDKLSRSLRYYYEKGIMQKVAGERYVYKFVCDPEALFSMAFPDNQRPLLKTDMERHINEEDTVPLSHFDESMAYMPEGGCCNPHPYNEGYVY
# Chain of CRX (O43186 whole entry): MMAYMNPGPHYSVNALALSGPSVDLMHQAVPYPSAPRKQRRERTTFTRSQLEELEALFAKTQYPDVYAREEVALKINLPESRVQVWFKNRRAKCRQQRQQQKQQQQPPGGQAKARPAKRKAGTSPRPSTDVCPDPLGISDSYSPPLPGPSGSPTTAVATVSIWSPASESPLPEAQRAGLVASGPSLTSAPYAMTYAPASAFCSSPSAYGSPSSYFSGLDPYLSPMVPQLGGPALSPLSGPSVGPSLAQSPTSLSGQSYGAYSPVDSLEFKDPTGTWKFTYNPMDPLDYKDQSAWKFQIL
Sequence,binding signal [1],binding signal [2],binding signal [3],binding signal [4],binding signal [5],binding signal [6],binding signal [7],binding signal [8],binding signal [9],binding signal [10],binding signal [11],binding signal [12],binding signal [13],binding signal [14],binding signal [15],binding signal [16],binding signal [17]
TGCGCA,"1.14 fold enrichment (6-mer frequency, TF over GST control)","1.12 fold enrichment (6-mer frequency, TF over GST control)","1.07 fold enrichment (6-mer frequency, TF over GST control)","1.15 fold enrichment (6-mer frequency, TF over GST control)","1.09 fold enrichment (6-mer frequency, TF over GST control)","1.12 fold enrichment (6-mer frequency, TF over GST control)","1.06 fold enrichment (6-mer frequency, TF over GST control)","1.07 fold enrichment (6-mer frequency, TF over GST control)","1.11 fold enrichment (6-mer frequency, TF over GST control)","1.11 fold enrichment (6-mer frequency, TF over GST control)","1.18 fold enrichment (6-mer frequency, TF over GST control)","1.02 fold enrichment (6-mer frequency, TF over GST control)","1.03 fold enrichment (6-mer frequency, TF over GST control)","1.06 fold enrichment (6-mer frequency, TF over GST control)","1.14 fold enrichment (6-mer frequency, TF over GST control)","1.07 fold enrichment (6-mer frequency, TF over GST control)",–
ATGAAG,–,"1.01 fold enrichment (6-mer frequency, TF over GST control)","1.07 fold enrichment (6-mer frequency, TF over GST control)","1.14 fold enrichment (6-mer frequency, TF over GST control)","1.08 fold enrichment (6-mer frequency, TF over GST control)","1.17 fold enrichment (6-mer frequency, TF over GST control)","1.02 fold enrichment (6-mer frequency, TF over GST control)",–,"1.12 fold enrichment (6-mer frequency, TF over GST control)","1.05 fold enrichment (6-mer frequency, TF over GST control)","1.06 fold enrichment (6-mer frequency, TF over GST control)","1.07 fold enrichment (6-mer frequency, TF over GST control)","1.09 fold enrichment (6-mer frequency, TF over GST control)",–,"1.03 fold enrichment (6-mer frequency, TF over GST control)","1.03 fold enrichment (6-mer frequency, TF over GST control)","1.04 fold enrichment (6-mer frequency, TF over GST control)"
CGCTCG,"1.08 fold enrichment (6-mer frequency, TF over GST control)","1.05 fold enrichment (6-mer frequency, TF over GST control)","1.16 fold enrichment (6-mer frequency, TF over GST control)","1.24 fold enrichment (6-mer frequency, TF over GST control)","1.17 fold enrichment (6-mer frequency, TF over GST control)","1.13 fold enrichment (6-mer frequency, TF over GST control)","1.35 fold enrichment (6-mer frequency, TF over GST control)","1.09 fold enrichment (6-mer frequency, TF over GST control)","1.2 fold enrichment (6-mer frequency, TF over GST control)",–,"1.1 fold enrichment (6-mer frequency, TF over GST control)","1.1 fold enrichment (6-mer frequency, TF over GST control)",–,"1.03 fold enrichment (6-mer frequency, TF over GST control)","1.08 fold enrichment (6-mer frequency, TF over GST control)","1.08 fold enrichment (6-mer frequency, TF over GST control)",–

# Reference: paper PMC7862700, “An all-to-all approach to the identification of sequence-specific readers for epigenetic DNA modifications on cytosine”
